Pf growth 48h = inhibits P. falciparum growth in the first generation, 48 h. P. falciparum luciferase growth in erythrocytes, 48 h. Potency, µM (highest dose often 28.7 µM), for the others: at the highest dose activity change, negative = inhibition, most hits filed as inhibitors. actives 5.9% (n = 310,000); note: potency is the fitted concentration of half-maximal effect
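Luciferase-expressing P. falciparum in infected erythrocytes (2% hematocrit, 0.1% parasitemia final) in RPMI 1640/0.5% Albumax were exposed to compound for 48 hours at 37 C, 5% CO2; growth read as luminescence.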
Pf growth 96h = P. falciparum growth inhibition at 96 hours | Potency, µM (top dose mostly 28.7 µM), for the others: top-dose activity change, negative = inhibition, actives largely listed as inhibitors | P. falciparum luciferase reporter growth, 96 h | actives 6.9% (n = 320,000); note: potency is the fitted concentration of half-maximal effect
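96 h incubation, 37 C, 5% CO2, of luciferase-reporter P. falciparum-infected RBCs (2% hematocrit, 0.05% parasitemia final) with test compounds; endpoint luminescence.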
HCMV antiviral = blocks human cytomegalovirus replication | HFF cells, HCMV-luciferase reporter, 72 h; hits give low values | AID 1259415 | actives 4.5% (n = 410,000) | activity change, negative = inhibition, % at 57.5 µM; in the data active = activity change below about -60%; inconclusive = no clear call, values can overlap the other calls; inactive = above about -39%
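Compounds were evaluated in HFFs infected with an HCMV luciferase reporter virus (MOI 1 PFU/cell). Luciferase in lysates collected 72 h post infection served as the replication measure.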
Giardia FBPA inh = inhibitors of Giardia lamblia fructose-1,6-bisphosphate aldolase; A8B2U2; Potency, µM (series often up to 59.6 µM), without a hit: at the top dose activity, negative = inhibition, most hits filed as inhibitors; actives 0.71% (n = 290,000); purified Giardia FBPA; note: potency is the fitted concentration of half-maximal effect; nearly all actives have a fitted effect of over 55% in size
Target sequence (A8B2U2 whole entry, looked up): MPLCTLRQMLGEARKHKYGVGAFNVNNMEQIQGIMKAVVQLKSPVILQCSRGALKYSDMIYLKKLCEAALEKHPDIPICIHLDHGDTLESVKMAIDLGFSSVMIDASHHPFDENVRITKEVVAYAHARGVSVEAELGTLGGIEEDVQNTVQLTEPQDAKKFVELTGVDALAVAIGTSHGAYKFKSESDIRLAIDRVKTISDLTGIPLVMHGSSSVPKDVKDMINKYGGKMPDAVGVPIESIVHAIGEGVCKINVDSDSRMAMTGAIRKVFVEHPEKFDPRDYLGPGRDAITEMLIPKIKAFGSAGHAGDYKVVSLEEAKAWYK
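40 nM FBPA preincubated 10 min at RT with compound (up to 57.5 uM final), then substrate plus GAPDH/TPI/NAD/arsenate coupling and diaphorase/resazurin added. Fluorescence read after 20 min at RT, 525/598 nm.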
Sm TGR inh = blocks Schistosoma mansoni thioredoxin glutathione reductase; Q962Y6; purified TGR, DTNB reduction, TNB absorbance 405 nm; Potency, µM (top dose mostly 114 µM), for the others: at the highest dose activity change, negative = inhibition, actives largely listed as inhibitors; actives 3% (n = 360,000); AID 485364; note: potency is the fitted concentration of half-maximal effect; nearly all actives have a fitted effect of over 60% in size
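TGR 20 nM + NADPH 100 uM (dispensed conc.), cpd preinc 15 min RT; start with NADPH (500 uM addition) then DTNB (15 mM addition). Kinetic TNB absorbance, 405 nm filter. Four-parameter Hill fit across titration.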
Numbers without * were called inactive; ? = inconclusive; / = not tested or not shown; [ ] = another dose, or the depositor's remark. Only some compounds are listed: those with a hit (about 14% of all), similar ones and a draw of the others. Unless noted, calls come from the whole dose curve; as a rule, active = well fitted curve in the direction sought with a large enough effect; inconclusive = small, poorly fitted or top-dose-only effect, or another doubt; inactive = no such curve, though single readings can be large; an effect the other way counts as inactive or inconclusive. % is set by controls: 0 for no effect and ±100 for the full control effect.

SMILES | Pf growth 48h | Pf growth 96h | HCMV antiviral | Giardia FBPA inh | Sm TGR inh
COC(OC)c1ccnc(-c2ccc(OC(C)=O)cc2)n1 | 28.4% | 125.2% | -82.9* | 0.0% | -0.2%
CCOC(=O)c1c(C)[nH]c2c1cc(O)c1ccccc12 | 0.147µM* | ? | -33.6 | ? | -20.5%
CCCCn1c(=O)c(C(=O)Nc2ccccc2S(N)(=O)=O)c(O)c2ccccc21 | -0.6% | 26.3%[5.75 µM] | ? | 2.0% | -6.3%
CCN(CC)S(=O)(=O)c1ccc(OC)c(NC(=O)CCS(=O)(=O)Cc2ccccc2)c1 | 24.2% | -15.7% | -69.0* | 0.8% | -1.3%
CC1CC[C@]2(CO)CC[C@]3(C)C(=CCC4[C@@]5(C)CCC(O)C(C)(C)C5CC[C@@]43C)C2C1C (some centres undefined) | / | / | / | -24.5% | /
CCCCC/C=C/C=C1/C(=O)C=C[C@@H]1C/C=C\CCCC(=O)O | / | / | / | -5.3% | /
COc1ccc(CN(C)CC2CCCN(CCc3ccccc3C)C2)cc1O (centres undefined) | 5.86µM* | ? | -31.3 | 9.0% | -23.0%
O=C(CN1CCN(c2ccccc2)CC1)NC(=O)NCc1ccco1 | -5.8% | -5.3% | -2.5 | 2.3% | -16.3%
N/C(=N\OC(=O)c1ccc(Cl)cc1)c1ccc(Cl)cc1 | ? | 2.62µM* | 34.5 | 0.6% | 0.7%
Cc1c(C(=O)NCc2ccc(C#N)cc2)sc(=O)n1Cc1ccccn1 | / | / | 28.5 | / | /
COc1cc(NC(=O)COc2ccc(-n3ccnc3)cc2)cc(OC)c1 | -27.9% | ? | -86.7* | 5.2% | -7.3%
COCC(=O)OC1CCn2c1nc1c2C(=O)C(C)=C(NC(C)=O)C1=O (centres undefined) | / | / | -79.2* | / | /
CCN(CC)S(=O)(=O)c1ccc2c(c1)N(CC(=O)NCCCN1CCN(c3cc(C)ccc3C)CC1)C(=O)CO2 | / | / | -99.5* | / | 6.2%
Cc1cc(C)cc(OCC(=O)Nc2ccc3c(c2)OCCO3)c1 | 24.7% | -27.8% | ? | 6.8% | -1.5%
COC(=O)C1=C(c2ccc(Cl)c(C(F)(F)F)c2)C[C@@H]2CC[C@H]1N2C(=O)NCc1ccco1 | ? | 8.28µM* | -26.4 | / | 25.2%
CCOC(=O)C(NC(C)=O)(Nc1ccc(S(=O)(=O)Nc2cc(C)on2)cc1)C(F)(F)F (centres undefined) | 20.0% | -1.9% | 12.6 | 0.1% | -9.4%
CCOc1ccccc1NC(=O)CC1Nc2cc(C)c(C)cc2NC1=O (centres undefined) | ? | ? | -10.7 | -15.7% | -6.9%
CCOC(=O)C1=C(N)OC2=C(C(=O)CCC2)C12C(=O)N(CC(N)=O)c1ccccc12 (centres undefined) | 43.4% | 6.57µM* | ? | 1.2% | -2.7%
COC(=O)CCCC1=CC2=C(c3ccccc3)C(=O)C(C)(OC(=O)C3CCCC3)C(=O)C2=CN1c1ccccc1 (centres undefined) | ? | ? | 30.0 | ? | -15.4%
COCCn1c(=O)c(-c2ccc(Cl)cc2)nc2cnc(OCc3ccccc3)nc21 | / | / | / | 6.2% | /
COc1ccc(CNc2nc3ccccc3n2C(C)C)c(O)c1 | 11.7µM* | ? | -20.3 | -5.1% | -9.1%
CN(Cc1ccccc1)C(=O)c1csc([C@H]2C[C@H](O)[C@@H](CO)O2)n1 | / | / | 8.2 | / | /
C=CCc1c(C)nc(-c2ccccc2)nc1N/N=C/c1ccccc1 | 37.9% | ? | 3.0 | -13.8% | -6.3%
CCC[n+]1c2ccccc2cc2ccccc21 | / | ? | -70.0* | -25.7% | ?
Cc1ccc(-c2nnc(N3CCN(S(C)(=O)=O)CC3)c3ccccc23)cc1 | ? | / | -25.8 | -3.2% | -10.3%
SMILES | Pf growth 48h | Pf growth 96h | HCMV antiviral | Giardia FBPA inh | Sm TGR inh
COc1ccccc1NC(=O)Nc1ccc(Cl)c(S(=O)(=O)Nc2ccccc2OC)c1 | -16.9% | ? | 3.6 | -0.5% | -4.8%
CC(=O)c1ccc2c(c1)C1C(Cl)C(Sc3ccccc3[N+](=O)[O-])CC1C(c1ccccc1[N+](=O)[O-])N2 (centres undefined) | 2.33µM* | ? | -87.9* | ? | -3.9%
O=C(CCCN1C(=O)c2ccccc2C1=O)NCc1ccco1 | 12.6% | -19.5% | -4.2 | 7.4% | -15.5%
CCC(=O)Nc1ccc(-c2ccc(NC(=O)CC)c(OC)c2)cc1OC | 3.3% | 0.0% | ? | -0.1% | /
CCc1c(C)sc2c1CCN(Cc1ccccc1F)C2c1ccccc1 (centres undefined) | / | / | -105.1* | / | -2.0%
C/C(CC(=O)Nc1ccc2c(c1)OCO2)=N\NC(=O)c1ccc(N)cc1 | 20.7% | 7.6% | 98.4 | -13.5% | 39.8µM*
O=C1[C@@H]2Cc3c([nH]c4ccccc34)C(c3ccc([N+](=O)[O-])cc3)N2C(=O)CN1C1CC1 (some centres undefined) | 9.6%[0.00184 µM] | ? | 13.0 | -3.4% | 12.4%
COc1ccc(CNC(=O)C(=O)NCCC2CCCCN2S(=O)(=O)c2cccs2)cc1 (centres undefined) | ? | ? | -23.4 | / | -3.8%
CCn1cc(C(=O)NC(=S)Nc2ccccc2Br)cn1 | 87.6% | 43.6% | 13.5 | -20.4% | 79.4µM*
COC1=C(OC)C(=O)c2ccccc2C1=O | / | / | / | -17.9% | /
CCOC(=O)c1nnn(-c2nonc2-n2cccc2)c1CN1CCC(C)CC1 | ? | 22.7% | ? | -1.9% | -8.2%
COc1ccc(N2CCN(S(=O)(=O)c3c(C)nc4sc(C)cn4c3=O)CC2)cc1 | / | / | 8.4 | / | 10.8%
CS(=O)(=O)Nc1ccccc1C(=O)Nc1cc(Cl)cc(Cl)c1 | / | 8.1% | -103.0* | 7.1% | -1.8%
COc1cc(/C=C(/C#N)c2nc3ccccc3[nH]2)ccc1OCC(=O)Nc1ccccc1C(C)C | ? | 9.28µM* | 33.1 | 0.0% | 34.4%
Cc1ccc2sc(N(CCCN(C)C)C(=O)c3ccc(S(=O)(=O)N(C)C4CCCCC4)cc3)nc2c1C | 10.4µM* | 11.7µM* | -35.0 | / | 9.6%
COc1ccc(C(=O)C(CN2CCOCC2)c2ccccc2)cc1F (centres undefined) | 7.0% | -20.6% | -104.6* | -12.0% | 3.7%
COc1ccccc1OCCCc1c(C)n[nH]c1C | / | ? | 31.3 | -19.3% | -7.9%[11.4 µM]
Cc1ccc(NS(=O)(=O)c2ccc(C)c(C(=O)NCC(c3ccccc3)N(C)C)c2)cc1 (centres undefined) | ? | -20.3% | 0.0 | / | ?
O=C(Cc1n[nH]c(=O)c2ccccc12)Nc1cc(Cl)ccc1-n1cncn1 | 6.0% | 22.5% | -8.7 | / | 2.3%
Cc1cc(C)cc(NCc2cc(=O)oc3cc(C)c(O)cc23)c1 | ? | ? | 8.7 | -8.8% | 0.7%
O=C(COc1ccc2ccccc2c1Br)N1CCCC1 | 20.2% | ? | 18.7 | / | -15.0%
O=C(NC1CCCCC1)C(c1cccnc1)N(C(=O)CCl)c1ccccc1Cl (centres undefined) | ? | 38.5% | -103.0* | 3.4% | ?
CS(=O)(=O)N1CCN(c2ccccc2NC(=O)Cc2ccccc2)CC1 | -7.9% | -12.1% | -28.0 | 3.9% | 7.3%
CCCCC[C@@H](C)N1C[C@H](COCc2ccccc2)Oc2cc(N3CCC[C@H]3C(N)=O)ccc2S1(=O)=O | / | / | -22.9 | / | /
